Measured values: ChEMBL document CHEMBL3988442, “University of Dundee, Small-Polar-MMV Screening Library” (2021)
About 900 (1.7%) of roughly 53,000 compounds showed an effect of 50% or more. This is one part of a sample in which strong results are shown more often than they occur.

Test system: Mycobacterium tuberculosis
Test: Cornell - Phenotypic assay to identify agents that inhibit growth of Mycobacterium tuberculosis
Assay type: functional
Design: scale not given: direction of the effect not stated beside the values
Conditions: 10 mM as filed; unlikely as a test dose

Row | Compound | Percent Effect [%]
1 | COC(=O)C(CCSC)NC(=O)Cc1c(C)nn(-c2ccccc2)c1C (centres undefined) | 87.19
2 | COCCN1CCC2(CC1)CN(C(=O)Cc1cccnc1)CCO2.O=C(O)C(F)(F)F.O=C(O)C(F)(F)F | 26.19
3 | COc1ccc(-c2nc(CN3CC(n4cc(C)cn4)C3)no2)cc1 | 55
4 | CCc1nnc(CN(CC)C(=O)C2CC(=O)N(C3CC3)C2)o1 (centres undefined) | 3.101
5 | O=C(c1ccnnc1)N1CC[C@@H](O)[C@@H]1Cc1ccccc1 | -23.76
6 | Cc1noc(C)c1CNC(=O)Nc1ccc(N2CCOC(C)C2)cc1 (centres undefined) | 103.9
7 | OCCn1nccc1C1CCN(CCOc2ccccc2)CC1 | -26.3
8 | CCN(CC)c1ccc(NS(=O)(=O)c2cccnc2)cn1 | 24.54
9 | CCc1ccc2c(C3CN(CC4CCC4)C3)ncn2c1.O=C(O)C(F)(F)F | 77.11
10 | O=C(CC1CCN(c2cccnn2)CC1)NCCO | 12.72
11 | Cc1noc(C)c1C(=O)N1CCCC1(C)C(=O)NC1CCCC1 (centres undefined) | -3.819
12 | CC(C)c1ccc(C#N)c(N2CC(C)(C)[C@@](C)(O)C2)n1 | 23.89
13 | CCCc1nnc(N2CCN(c3ccccc3OCC)CC2)o1 | 24.59
14 | CC[C@H]1CN(C(=O)c2cccc(-n3cnnc3)n2)CC[C@@]1(C)O | -27.2
15 | COc1cccc(CCC2CCCN(C(C)=O)C2)c1 (centres undefined) | 19.46
16 | Cc1ccc(-c2nc(CCNCc3ccncc3)co2)cc1 | 55.33
17 | CCn1nc(C)cc1C(=O)N1C[C@@H]2C[C@@H](c3nnc(C)[nH]3)O[C@@H]2C1 | -8.9
18 | Cc1nc(CN2C(=O)CC[C@@H]3[C@H]2CCN3C2CCOC2)cs1.O=C(O)C(F)(F)F (some centres undefined) | 9.813
19 | O=C(C1CCC1)N1CCCn2nc(CNc3ncccn3)cc2C1 | 5.205
20 | CCCc1cncnc1N1CCC(NCc2cc3ccccc3[nH]2)CC1 | 109.8
21 | Cc1ccoc1C(=O)NC1CCN(Cc2ccccc2C#N)CC1 | -4.356
22 | CN1CC(Nc2nc3c(cnn3C(C)(C)C)c(=O)[nH]2)CCC1=O (centres undefined) | 12.63
23 | COc1ccc2c(c1)CN(c1cc(N3CCCC3CO)ncn1)CC2 (centres undefined) | 24.46
24 | CCc1cn[nH]c1C1CCN(c2cc(C)c3cccc(OC)c3n2)CC1 | 57.17
25 | COc1ccc2c(c1)CC(C1CCOCC1)N(C(=O)c1ccnn1C)C2 (centres undefined) | 13.18

Row | Compound | Percent Effect [%]
26 | COCCN1C(=O)CO[C@H]2CN(Cc3cccc(OC)c3F)C[C@@H]21 | -23.69
27 | O=C(Nc1nccs1)c1csc(NC2CCCC2)n1 | 105.9
28 | CS(=O)(=O)c1cn[nH]c1C1CCCCN1C(=O)c1cncs1 (centres undefined) | -10.78
29 | Cc1cnc(N2CCc3onc(COc4cccnc4)c3C2)nc1 | -20.46
30 | O=C(O)C(F)(F)F.O=C(c1ccc(F)cc1)N1C[C@@H]2CCN(c3cccnc3)C[C@@H]2C1 | -2.234
31 | CC1CCN(Cc2ccccc2CNC(=O)C2CNC(=O)N2)CC1 (centres undefined) | -0.9762
32 | Cc1cc(CN(C)C2CCCN(Cc3noc(C4CC4)n3)C2)on1 (centres undefined) | 2.145
33 | Cc1cnn(CC2CCCN2C(=O)c2ccc3nnc(C)n3c2)c1 (centres undefined) | 107.3
34 | Fc1cnc(N2CCOC3(CCN(Cc4cccs4)CC3)C2)nc1.O=C(O)C(F)(F)F.O=C(O)C(F)(F)F | 5.693
35 | O=C(NCCc1cccc(F)c1)C1(n2cnnn2)CCCCC1 | 18.95
36 | O=C(CSC1CCCC1)N1CCN(C(=O)C2CC2c2cccs2)CC1 (centres undefined) | 19.24
37 | CC(=O)N1CCC2(C1)CN(S(=O)(=O)c1ccccc1)C2 | 13.22
38 | COc1cc(C(=O)NS(=O)(=O)c2cc(Cl)sc2Cl)ccc1OC(F)F | 83.5
39 | CCC(CN1CCOCC1)n1cncc1-c1ccc2c(c1)CCN2CC.Cl (centres undefined) | 11.86
40 | Cc1nn(C)c2nc(-c3ccccn3)nc(NC[C@@H]3CCCO3)c12 | 21.74
41 | Cc1ccc(CN2CCOC3(CCCN(c4cccc(F)c4)C3)C2)o1.O=C(O)C(F)(F)F.O=C(O)C(F)(F)F (centres undefined) | 65.05
42 | CC(C)CCNc1nc(C(=O)NC2CC2)cs1 | 44.5
43 | CC(CNC(=O)Nc1ccc(C#N)cc1)N1CCc2ccccc21 (centres undefined) | 62.86
44 | COCCn1cc(NC(=O)NC(C)Cc2c(F)cccc2F)cn1 (centres undefined) | -32.72
45 | N#Cc1ncn(CCC(=O)Nc2cccc(Cl)c2)n1 | 68.3
46 | Cc1cc(C(=O)NCCN2CCCc3ccccc32)[nH]n1 | -6.129
47 | CCC(C)(C)n1nnnc1C(c1cccs1)N1CCCCC1 (centres undefined) | 33.43
48 | CCCOc1cccc(C(=O)N2CCCC(n3cncn3)C2)c1 (centres undefined) | 2.869
49 | Cc1cc(C)n(CCCNC(=O)C(C)NC(=O)c2ccccc2Cl)n1 (centres undefined) | -13.3
50 | COC(=O)[C@H](C)NC(=O)CSCc1nc2sc(C(C)C)cc2c(=O)[nH]1 | 57.77

Row | Compound | Percent Effect [%]
51 | COc1cccc(CCC(=O)Nc2c(C)nn(C)c2C)c1OC | -11.78
52 | CCn1ccc(-c2cc(NCCCOc3ccccc3C)nc(C)n2)n1 | 93.67
53 | CC(=O)OC1CN(c2nc3c(C(F)(F)F)cccc3s2)C1 | 5.311
54 | Cl.NC1CCc2nc(-c3cccnc3)nc(Nc3ccc(F)cc3)c2C1 (centres undefined) | 98.04
55 | COCc1nc2cc(NCc3ncc[nH]3)ccc2o1 | 107.7
56 | O=C(CC1CC1)N1CCN(Cc2ccncc2)c2ncccc2C1.O=C(O)C(F)(F)F.O=C(O)C(F)(F)F | 7.793
57 | COc1cccc(CC(C)NC(=O)NC(C)C)c1 (centres undefined) | 44.88
58 | Cc1ncsc1C(=O)N1CCc2nnc(C3CCCCN3C)n2CC1 (centres undefined) | 8.689
59 | CNC(=O)[C@@H]1CN(C(=O)CCOC)C[C@H]1c1ccnc(N2CCCC2)n1.Cl | 43.65
60 | Cc1ccc(Oc2cc(F)ccc2O[C@@H]2CCC[C@@H](N)[C@H]2O)cc1 | 30.66
61 | O=C1C(CS(=O)(=O)Nc2ccc(Cl)cc2)=NC(=O)n2cccc21 | 11.65
62 | O=C(O)C(F)(F)F.O=C1[C@H]2CN(c3ncccn3)C[C@H]2CN1CCN1CCCC1 | 1.191
63 | Cc1ccc(-c2nnc(CNCCn3cc(C)cn3)o2)cc1 | 51.67
64 | Cn1nccc1NC(=O)CN1CCc2sccc2C1 | -1.554
65 | CN(Cc1cccnc1)c1nc(-c2ccccn2)nc2c1CCNCC2 | 31.77
66 | Cc1cn2c(n1)CCC(NC(=O)CCCn1cncn1)C2 (centres undefined) | -12.33
67 | CC(O)CCN(C)C(=O)Nc1cc(F)cc(Br)c1 (centres undefined) | 23
68 | CN(Cc1ccc(F)cc1)CC1(O)CCN(C(=O)c2cccs2)C1 (centres undefined) | -44.56
69 | Cc1cc(C)n(C2CN(c3ncnc4[nH]ccc34)C2)n1 | -54.22
70 | Cc1nn(C)c(N(C)C)c1CNCc1ccnc(N2CCOCC2)c1 | 31.35
71 | CCCC(NC(=O)c1cscc1C)c1nnn[nH]1 (centres undefined) | -31.84
72 | CCOc1ccccc1-n1c(C2CC(=O)N(C)C2)n[nH]c1=O (centres undefined) | -16.7
73 | CS(=O)(=O)NC[C@]12COC[C@H]1CN(C(=O)C1CC=CC1)C2 | -4.911
74 | O=C(CC1CC1)NC[C@]12COC[C@H]1CN(c1ncccn1)C2.O=C(O)C(F)(F)F | 0.6787
75 | CCC(C)NC(=O)NCc1cc2n(n1)CCCN(C1CCCCC1)C2 (centres undefined) | -10.73

Row | Compound | Percent Effect [%]
76 | CCCc1cncnc1N1CCC(NCc2ccncc2)CC1 | -49.68
77 | CCN(CC)CCCNCc1cc2cc(C)ccc2[nH]c1=O | 4.422
78 | Cn1ncc(Cl)c1C(=O)N1CCc2nc3sccc3c(=O)n2CC1 | -13.36
79 | COc1ccccc1CN(Cc1cccs1)S(=O)(=O)N(C)C(C)C | 41.56
80 | CC(C)c1noc(CN(Cc2ccc(F)cc2)C2CC2)n1 | -14.54
81 | COC(=O)c1ccccc1S(=O)(=O)NC(=O)c1cccc2c1OCCO2 | -3.436
82 | CNC(=O)NC(=O)CN1CCN(c2ccc(C(=O)OC)cc2)CC1C (centres undefined) | -3.666
83 | CC(C)c1cc(=O)[nH]c(C(C)(C)N)n1.Cl | 8.844
84 | COCC(=O)N1CCCC1(C(=O)N(C)C)c1cnccn1 (centres undefined) | 19.92
85 | Cn1cnnc1CN1CCC2(CCCN(C3CCCCC3)C2=O)C1 (centres undefined) | 8.326
86 | Cc1noc(C)c1CN(Cc1cccs1)C1CCS(=O)(=O)C1 (centres undefined) | -24.86
87 | O=C(O)CC(O)(CC(=O)O)C(=O)O.c1ccc([C@@H]2CN(Cc3ccncc3)C[C@H]2c2cc[nH]n2)cc1 | 17.96
88 | Cn1ccc2c(-c3cc(N4CCCCC4)ncn3)ccnc21 | -7.071
89 | COc1ccc(C2CNCCN2C(=O)c2cccc3cccnc23)cc1 (centres undefined) | -23.3
90 | COc1cc(CNCc2c(C)nn(C)c2N(C)C)ccc1C | 13.2
91 | Cc1cc(C)n(C2CN(CC(=O)N(C)Cc3ccco3)C2)n1 | -1.246
92 | CC(=O)Nc1nc(C(=O)NC(C)c2ccncc2)cs1 (centres undefined) | -46.84
93 | Cc1cnc(C(=O)N2CCN3C[C@H](OCc4cccnc4)C[C@H]3C2)cn1 | -31.84
94 | CCC(=O)Nc1ccc2c(c1)C1(CCOCC1)CN2CCF.O=C(O)C(F)(F)F | 2.387
95 | Cc1oc(C)c(C(=O)NS(=O)(=O)c2ccc3c(c2)OCCCO3)c1C | 58.42
96 | CN(C)c1nccc(C2CCN(C3CCCCC3O)CC2)n1 (centres undefined) | -26.39
97 | CCc1c(C)sc2c1c(N)nc(=O)n2CCN1CCCCC1 | 22.93
98 | OC(COc1ccccc1Br)COC1CCOCC1 (centres undefined) | 10.03
99 | CS(=O)(=O)N1CCN(c2ccnc(N3CCCC3)n2)CC1 | 7.415
